About 950 (1.4%) of roughly 69,000 compounds showed an effect of 50% or more. The sample holds strong results, similar compounds and a random draw of the others, so the mix is not that of the screen.
System: Mycobacterium tuberculosis
Experiment: Cornell M. t heat shock assay; note: in the data most compounds retested in dose-response had high values
Format: functional, organism-based
Parameters: dose or concentration left out as unconfirmed

First: COC(=O)CCC(=O)N1CCCC2(CCCN2Cc2cccc(F)c2)C1.O=C(O)C(F)(F)F (stereo not given)
Second: COCCN1CCC2(CC1)C(=O)Nc1ccc(C(=O)NC(C)C)cc12.O=C(O)C(F)(F)F
The “Percent Effect” value of the first is higher: 3.912% for the first, -30.6% for the second.

Going from `O=C(O)C(F)(F)F.O=C(c1ccco1)N1CC[C@@H]2O[C@@H](COCCN3CCCC3)CC[C@@H]21` to `CS(=O)(=O)NC[C@H]1OC[C@@H]2CCN(CCc3ccccc3)C[C@@H]21.O=C(O)C(F)(F)F`, the “Percent Effect” value falls from -12.96% to -13.26%.

Going from `O=C(NC1CCCN(c2ccc(OC(F)F)cc2)C1)c1cnccn1` (stereo not given) to `CN1CCCC1c1cccc(Cc2ccccc2F)n1` (stereo not given), the “Percent Effect” value rises from 27.97% to 69.94%.

Going from `Cl.O=C(CN1CCCC1=O)N1CCC(O)(Cn2ccc3ccncc32)CC1` to `Cl.Cn1ccnc1C1(O)CCN(C(=O)Cc2ccccc2)CC1`, the “Percent Effect” value falls from 9.776% to -18.55%.

Going from `O=C(O)C(F)(F)F.O=S(=O)(C1CC1)N1C[C@@H]2COC[C@]2(COc2ccccn2)C1` to `Cc1cccc(CN2CCc3ncnc(C4CC4)c3CC2)n1.O=C(O)C(F)(F)F`, the “Percent Effect” value falls from -12.78% to -23.65%.

Going from `COc1cccc(CC2CCCN2Cc2nccn2C)c1` (stereo not given) to `CN1CCCC1c1cccc(Cc2ccc(F)cc2)n1` (stereo not given), the “Percent Effect” value rises from 0.2214% to 24.93%.

First: CNCC(=O)N1CCCC1c1n[nH]cc1-c1ccccc1F.Cl (stereo not given)
Second: CC(=O)N1CCCC1c1cccc(Cc2ccccc2F)n1 (stereo not given)
The “Percent Effect” value of the first is lower: -23.25% for the first, -21.24% for the second.

Compared with `CCc1cnc(N)nc1NCc1ccc(OC)cc1OC`, `CCc1cnc(N)nc1NCc1ccc(OC)c(OC)c1` is higher in “Percent Effect” value: -28.22% for the first, 5.948% for the second.

First: COc1ccc(NC(=O)N(CCO)Cc2ccsc2)c(OC)c1
Second: COc1ccc(CNC(Cc2ccsc2)c2ccc(C)cn2)c(OC)c1 (stereo not given)
The “Percent Effect” value of the first is lower: -10.14% for the first, 104.3% for the second.

First: Cc1cccc(-c2ncc(CNC(C)Cc3ncccc3C)cn2)c1 (stereo not given)
Second: Cc1cccnc1C(Cc1ccsc1)NCc1cnc(N(C)C)nc1 (stereo not given)
The “Percent Effect” value of the first is lower: 1.404% for the first, 69.2% for the second.

Going from `COc1ccncc1NCc1ccsc1` to `COc1ncc(NCc2ccsc2)cc1C(N)=O`, the “Percent Effect” value falls from -12.4% to -17.59%.

First: COc1ccc(CNC(Cc2cccs2)c2nc(C)c(C)s2)cc1OC.Cl (stereo not given)
Second: COc1ccc(CNC(Cc2ccsc2)c2ncccc2C)cc1OC (stereo not given)
The “Percent Effect” value of the first is lower: -4.28% for the first, 96.19% for the second.

First: COc1cccc(OC)c1CNC(Cc1ccsc1)c1ccc(C)cn1 (stereo not given)
Second: COc1ccc(CNC(Cc2ccsc2)c2ccc(C)cn2)cc1OC.Cl (stereo not given)
The “Percent Effect” value of the first is higher: 103.5% for the first, 97.07% for the second.

Going from `COc1cccc(CNC(C)C)c1OCc1ccc(C)cc1.Cl` to `COc1ccc(CNc2c(C)nn(C(C)C)c2C)cc1OC.Cl`, the “Percent Effect” value rises from 4.479% to 12.96%.

Compared with `Cc1cccnc1C(Cc1ccsc1)NC(=O)Cn1cccnc1=O` (stereo not given), `COc1ccc(C(C)NCc2ccsc2)cc1Cn1cccn1` (stereo not given) is lower in “Percent Effect” value: -0.9287% for the first, -10.38% for the second.

First: COc1ccccc1OCCNCc1c(C)nn(C)c1N(C)C.Cl
Second: COc1ccc(CNC(C)Cn2cccn2)cc1OC (stereo not given)
The “Percent Effect” value of the first is higher: 31.69% for the first, -13.02% for the second.

Compared with `COc1ccc(CC(=O)NCC(O)c2sccc2C)cc1OC` (stereo not given), `CCCc1ccc(OC23CCCN(CC2)C3)c(OC)c1` (stereo not given) is higher in “Percent Effect” value: 0.2606% for the first, 85.22% for the second.

Compared with `Cc1ccc(CNC2CCc3[nH]c(=O)ccc3C2)cc1C.O=C(O)C(F)(F)F` (stereo not given), `CN(C)[C@@H]1CCN(C(=O)Cc2ccc(F)cc2)[C@H]1Cc1cnn(C)c1.O=C(O)C(F)(F)F` is higher in “Percent Effect” value: -33.52% for the first, 10.95% for the second.

First: O=C(O)C(F)(F)F.O=C(O)C(F)(F)F.c1cnc(N2CC3(CCN(Cc4cccnc4)C3)C2)nc1
Second: O=C(O)C(F)(F)F.O=C(O)C(F)(F)F.c1cncc(-c2ncnc3c2CCN(Cc2cccs2)CC3)c1
The “Percent Effect” value of the first is lower: -26.88% for the first, -18.81% for the second.

Going from `CN1CCCC1c1cncc(C(=O)NCCN2CCCCC2)n1` (stereo not given) to `COc1cc(CN2CCCC2)ccc1OC12CCCN(CC1)C2` (stereo not given), the “Percent Effect” value falls from -9.497% to -26.73%.

Going from `O=C(Nc1cccnc1-n1cc(Cl)cn1)C1CCCC1` to `COc1ccc(CN2C[C@H]3C[C@H](C(=O)Nc4cccnc4)[C@@H](C2)O3)cc1`, the “Percent Effect” value falls from 16.14% to 4.187%.

First: Cc1cc(C2CCNCC2)nc(-c2ccsc2)n1.Cl
Second: CC(C)N(C)Cc1cncc2c1CCN(CC1CC1)C2.Cl.Cl.Cl
The “Percent Effect” value of the first is lower: -13.2% for the first, 9.593% for the second.

First: Cc1cnc(N2CCC3(CCN(Cc4csc(C)n4)C3=O)C2)nc1.O=C(O)C(F)(F)F (stereo not given)
Second: CCN1CCN(C)C(=O)C12CCN(Cc1csc(C)n1)CC2.O=C(O)C(F)(F)F
The “Percent Effect” value of the first is lower: -3.389% for the first, 25.71% for the second.

Going from `Cc1ccc2c(n1)N(Cc1cccnc1)CCN(C(=O)C1CC1)C2.O=C(O)C(F)(F)F.O=C(O)C(F)(F)F` to `Cc1ccc(N2CCC3(CCN(C(=O)c4ccccn4)CC3)CC2)nn1.O=C(O)C(F)(F)F.O=C(O)C(F)(F)F`, the “Percent Effect” value rises from -27.88% to -19.27%.

First: CN(Cc1ccc(-n2cccn2)cc1)C[C@@H]1CCCN2CCCC[C@H]12
Second: CN(Cc1ccncc1)C1COC2(CCN(Cc3cccs3)CC2)C1.O=C(O)C(F)(F)F.O=C(O)C(F)(F)F.O=C(O)C(F)(F)F (stereo not given)
The “Percent Effect” value of the first is lower: -24.54% for the first, 10.37% for the second.

First: COc1cc(C#N)ccc1OC12CCCN(CC1)C2 (stereo not given)
Second: COCCN1CCCn2c(nc(CNC(=O)COC)cc2=O)C1.O=C(O)C(F)(F)F
The “Percent Effect” value of the first is lower: -7.079% for the first, 37.74% for the second.

Going from `O=C(O)C(F)(F)F.O=C(O)[C@]12CCCN(C3CCOC3)C[C@H]1CN(c1nncs1)C2` (stereo not given in full) to `CN(C)C(=O)CO[C@@H]1CC[C@H]2[C@H]1OCCN2c1ncc(F)cn1.O=C(O)C(F)(F)F`, the “Percent Effect” value falls from 32.9% to 7.03%.

First: CCc1c(C)sc(NC(=O)CN2CCN(CC)CC2)c1C(=O)OC
Second: CCc1c(C)sc(NC(=O)CN2CCOCC2)c1C(=O)OC
The “Percent Effect” value of the first is higher: 103.2% for the first, 24.22% for the second.

Going from `CCOC(=O)c1c(NC(=O)CN2CCN(C(C)=O)CC2)sc(C)c1C` to `CC(C)Cc1cc(NC(=O)c2ccccc2)n(C)n1`, the “Percent Effect” value rises from -7.801% to 19.61%.

First: CC(C)Cc1cc(NC(=O)c2ccccn2)n(C)n1
Second: CC(C)Cc1cc(NC(=O)c2ccncc2)n(C)n1
The “Percent Effect” value of the first is higher: 64.59% for the first, 18.34% for the second.

From ChEMBL document CHEMBL3988442, “University of Dundee, Small-Polar-MMV Screening Library” (2021)
